# Assay outcomes: PubChem, several laboratories
# CR mimetic SO = yeast age-related superoxide inhibition as caloric restriction mimetic | S. cerevisiae aged cells, superoxide DHE fluorescence; stronger effect = lower value | superoxide response (% of plate mean), % at 10 µM | 330,000 tested, 0.18% active;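 active = superoxide response under a set limit, about three screen SD below normal, cut at about 65% in these data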;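 also: yeast aged for seven days with compound at 30 °C before DHE staining; 100% = average MFI of all compound-treated wells on the plate with controls excluded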
# TIM10 inh = inhibits growth of TIM10 yeast strain | S. cerevisiae TIM10 strain growth, BacTiter-Glo luminescence, 24 h | inhibition, % at 10 µM | 330,000 tested, 1.4% active | AID 463195;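 active = inhibition of 40% or more at the single tested concentration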;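 also: wild-type TIM10 isogenic control strain grown at permissive 25 °C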
# NALP3 yeast inh = blocks the NALP3 inflammasome reconstituted in yeast | Yeast reconstituted NLRP3/ASC/caspase-1, beta-gal luminescence, 24 h | AID 2825 | inhibition, % at 10 µM | 330,000 tested, 0.39% active;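 active = inhibition of 50% or more; inactive = inhibition below 50%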;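 also: plate controls were induced DMSO wells for no effect and uninduced yeast grown without galactose for full effect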
# tim10-1 inh = inhibits growth of tim10-1 mutant yeast | S. cerevisiae tim10-1 ts strain growth, BacTiter-Glo, 24 h | inhibition, % at 20 µM | 330,000 tested, 2.2% active | AID 463190;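 active = inhibition of at least 40%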;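 also: mutant grown at 25 °C; 0% = DMSO wells with yeast and 100% = wells holding no yeast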
# tim23-1 inh = tim23-1 yeast growth inhibition; S. cerevisiae tim23-1 growth, BacTiter-Glo luminescence, 24 h; inhibition, % at 20 µM; 330,000 tested, 1.3% active;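 active = growth inhibition of the mutant yeast at or above 50%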;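 also: temperature-sensitive mutant grown at 25 °C; plate controls were DMSO-treated mutant yeast for no effect and medium wells lacking yeast for full effect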
# tim10-1 conf = confirmation of tim10-1 mutant yeast growth inhibitors | shares compounds with tim10-1 inh | S. cerevisiae tim10-1 ts strain growth, BacTiter-Glo, 24 h | inhibition, % at 20 µM | 7,400 tested, 56% active | AID 463213;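 active = inhibition of yeast growth at or above a set limit in either of two repeat tests at 20 µM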;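 also: tim10-1 mutant grown at permissive 25 °C to find synthetic lethal compounds; 0% = DMSO yeast wells and 100% = medium wells without yeast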
# tim10 confirm = TIM10 yeast growth inhibition, confirmed; shares compounds with TIM10 inh; S. cerevisiae tim10 strain growth, BacTiter-Glo luminescence, 24 h; inhibition, % at 10 µM; 4,600 tested, 63% active; AID 463215;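 active = inhibition of yeast growth at or above a set limit in either of two replicates at 10 µM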;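 also: this counterscreen used the strain with wild-type TIM10; 0% = yeast with DMSO and 100% = medium wells lacking yeast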
# tim23-1 confirm = tim23-1 yeast growth inhibition, confirmed. shares compounds with tim23-1 inh. AID 463218. 4,400 tested, 83% active. S. cerevisiae tim23-1 growth, BacTiter-Glo luminescence, 24 h. inhibition, % at 20 µM;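 active = inhibition above about 39% in either of two replicate wells at 20 µM, limit read from the data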;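 also: temperature-sensitive tim23-1 mutant grown at 25 °C; 0% = DMSO wells with yeast and 100% = medium wells without yeast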
# * = called active by the depositor; . = no result shown. Rows were chosen to be rich in hits. Some 3.8% of all compounds tested hit in one or more screens of this group.
SMILES,CR mimetic SO,TIM10 inh,NALP3 yeast inh,tim10-1 inh,tim23-1 inh,tim10-1 conf,tim10 confirm,tim23-1 confirm
Fc1ccc(Nc2nnc(C(F)(F)F)s2)cc1Cl,91,56*,4,69*,77*,84*,42*,85*
Cc1[nH]c2ccc(C(=O)N3CCN(c4ccccc4Cl)CC3)cc2c1C,86,40*,8,57*,51*,25,12,48*
COC(=O)N/N=C/c1sc(N2CCCCC2)nc1-c1cccs1,87,33,13,45*,53*,33*,.,47*
COc1cc(OC)c(C(=O)OCC(=O)NCCC2=CCCCC2)cc1OC,111,-1,18,-2,15,.,.,.
O=C(Nc1ccc(F)cc1)C1COc2ccccc2O1 (configuration not stated),100,16,4,-2,10,.,.,.
CCN1/C(=C/c2ccc3cc(C)ccc3[n+]2CC)Sc2ccc3sccc3c21,136,68*,39,46*,60*,45*,74*,69*
C=CCNC(=O)/C(C#N)=C/c1c(C)nn(-c2ccc(Cl)cc2)c1Cl,121,58*,16,63*,56*,59*,63*,66*
O=c1/c(=C/c2cccc3ccccc23)sc2ncnn12,81,16,3,46*,69*,19,.,74*
Cc1ccccc1COCCN1CCN(S(=O)(=O)c2ccccc2)CCC1=O,100,8,19,11,25,.,.,.
C/C(Cc1ccccc1)=N\NC(=O)CNC(=O)c1ccccc1F,87,2,11,11,6,.,.,.
COC(=O)CCN(C(=O)c1cccc(OC(C)=O)c1)c1ccccn1,99,-8,-1,13,12,.,.,.
Cc1ccc(NCc2nc3ccccc3n2CCOc2ccccc2)cc1,98,17,23,44*,57*,30,.,74*
CCN1C(=O)/C(=C\C(=O)c2cccs2)c2cc(Br)ccc21,90,74*,20,49*,72*,34*,65*,25
Cc1c(N=Cc2cc(Br)cc(Br)c2O)cccc1C(=O)O,81,42*,28,59*,83*,50*,27,90*
Nc1nc(Nc2ccccc2)nc(NCc2ccco2)c1[N+](=O)[O-],103,-2,2,9,37,.,.,.
Cc1cccc(-n2ncc3c(NC(C)C)ncnc32)c1,96,-10,47,-35,28,.,.,.
CCCCn1c(N)c(N(CC)C(=O)CSc2nnc(-c3ccco3)n2CC)c(=O)[nH]c1=O,92,-2,-2,6,-10,.,.,.
CCOC(=O)c1cnc2cc(C)nn2c1C,98,-3,11,9,14,.,.,.
O=C(CCN1C(=O)c2ccccc2C1=O)Oc1ccc2ccccc2c1,93,10,3,11,30,.,.,.
CC1CCN(S(=O)(=O)c2ccc(NC(=O)c3cccs3)cc2)CC1,110,42*,19,42*,54*,50*,53*,59*
O=C(NC(=S)NC1CCCCC1)c1ccccc1[N+](=O)[O-],105,21,5,45*,63*,26,.,48*
CCCNC(=O)c1cccc(S(=O)(=O)N2CC3(C)CC2CC(C)(C)C3)c1 (configuration not stated),101,26,18,41*,59*,33*,.,49*
O=C1c2ccc([N+](=O)[O-])cc2S(=O)(=O)N1Cc1ccccc1,96,53*,10,72*,76*,69*,43*,86*
O=C(N/N=C/c1cc(Br)cs1)c1ccccc1[N+](=O)[O-],85,5,1,32,8,.,.,.
O=S(=O)(NC1=NCCCCC1)c1cc(F)ccc1F,108,-7,9,-11,-5,.,.,.
SMILES,CR mimetic SO,TIM10 inh,NALP3 yeast inh,tim10-1 inh,tim23-1 inh,tim10-1 conf,tim10 confirm,tim23-1 confirm
CNC(=O)C1CC(=O)N(c2ccc(OCC(=O)Nc3ccc(OC)cc3)cc2)C1 (configuration not stated),104,3,18,-10,5,.,.,.
CC(=O)C(=Cc1cn(-c2ccccc2)nc1-c1ccccc1)C(C)=O,134,57*,5,67*,82*,68*,53*,83*
Cc1ccc(C(OCC(O)CNC(C)c2ccccc2)c2ccccc2)cc1 (configuration not stated),86,59*,21,62*,54*,61*,52*,39*
Cn1c(=O)c2c(nc(NCC3CCCC(CN)C3)n2Cc2ccc(Cl)cc2Cl)n(C)c1=O (configuration not stated),113,-1,30,-16,-32,.,.,.
CC[n+]1c(/C=C2\C=C(C)CC(C)(C)C2)sc2ccccc21,103,37,16,45*,51*,39*,.,55*
c1cnc(N2CCN(c3nc4ccccc4n4cnnc34)CC2)nc1,121,21,22,16,26,.,.,.
COC(=O)CCn1c(C)cc(C(=O)COc2ccccc2C(N)=O)c1C,96,8,-2,9,-15,.,.,.
COc1cc(N=Nc2ccc3ccccc3c2)ccc1O,85,4,34,41*,63*,13,.,2
Cc1ccc2c(c1)C(=O)C(=O)N2CC1COc2ccccc2O1 (configuration not stated),100,18,18,41*,65*,30,.,78*
O=[N+]([O-])c1ccc(C=Nc2ccc(Cl)c([N+](=O)[O-])c2)s1,.,85*,9,65*,51*,71*,88*,77*
Cc1ccc2nc(N(CCN3CCOCC3)C(=O)CCS(=O)(=O)c3ccccc3)sc2c1,107,6,25,14,16,.,.,.
Nc1nc(Nc2ccc(Cl)cc2)nc2ccccc12,97,68*,40,67*,58*,57*,67*,55*
CCOc1cc(/C=C2\CN(C)C/C(=C\c3ccc(O)c(OCC)c3)C2=O)ccc1O,98,31,15,58*,52*,47*,.,62*
CCN(CC(=O)Nc1c(F)cccc1F)C(=O)C1CC(=O)N(c2ccccc2OC)C1 (configuration not stated),96,7,8,16,-2,.,.,.
COc1ccccc1C/C(N)=N/OC(=O)COc1cccc(C)c1C,95,53*,-2,63*,70*,68*,46*,62*
CC(=O)N1c2ccc(S(=O)(=O)N(C)Cc3ccccc3)cc2CC1C (configuration not stated),107,-6,0,11,20,.,.,.
OCCOCCNc1ncnc2c1c(-c1ccccc1)cn2-c1ccccc1,92,26,18,47*,50*,4,.,46*
